Test results published in PubChem BioAssay (EPA / NIEHS).
Records with an inconclusive call do not appear. Where a structure was tested more than once in an assay, its records may differ in their call. The source made the active and inactive calls. How the source made its calls: active means hit-call score of the fitted dose curve at least 0.9, where 1 is the maximum; inconclusive means response in the unintended direction; inactive means score below 0.9.

Legend:
[1] = ATG_XTT_Cytotoxicity: Cytotoxicity Assessment in the Attagene TRANS-FACTORIAL HepG2 Assay (AID 2283584)
Summary of the method: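 HepG2 cells transiently transfected with GAL4-UAS multiple reporter units, dosed 24 h; cytotoxicity read by XTT as loss of signal versus DMSO baseline.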

[2] = TOX21_p53_BLA_p2_viability: Viability Assessment in the Tox21 HCT-116 p53 Agonism Beta-lactamase Assay, Phase 2 (AID 2283591);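 further: actives lower the ATP signal meaning cytotoxicity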
Summary of the method: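 Cytotoxicity readout: CellTiter-Glo ATP luminescence, 30 min at room temperature, after the beta-lactamase read. Cells were HCT116 exposed 16 h at 37C to compounds pin-transferred at 217-fold dilution from DMSO stocks.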

[3] = biological target: Cellular tumor antigen p53 (Homo sapiens) (UniProt P04637); experiment: TOX21_p53_BLA_p3_ratio: Tox21 HCT-116 p53 Agonism Beta-lactamase Assay, Ratio, Phase 3 (AID 2283596)
Summary of the method: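 Cells were seeded at 4000/well, rested 5 h at 37C, then dosed with DMSO compound solutions (217-fold dilution) for 16 h. CCF4-AM substrate was loaded for 2 h at room temperature, and the 460/530 nm emission ratio was fitted for gain of signal versus DMSO.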

[4] = TOX21_p53_BLA_p4_viability: Viability Assessment in the Tox21 HCT-116 p53 Agonism Beta-lactamase Assay, Phase 4 (AID 2283597);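 further: hits lower the luminescence signal meaning cytotoxicity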
Summary of the method: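 4000 HCT116 cells per well; 5 h attachment; compounds from DMSO, 217-fold dilution; 16 h at 37C. Then CCF4-AM, 2 h RT, followed by CellTiter-Glo, 30 min RT, luminescence. Decrease = cytotoxicity.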

[5] = TOX21_p53_BLA_p5_viability: Viability Assessment in the Tox21 HCT-116 p53 Agonism Beta-lactamase Assay, Phase 5 (AID 2283600)
Summary of the method: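 Decreased CellTiter-Glo luminescence denotes lost viability. Exposure: 16 h at 37C, 5% CO2, with compounds from DMSO stocks diluted 217-fold in wells of 4000 cells.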

[6] = biological target: Cellular tumor antigen p53 (Homo sapiens) (UniProt P04637); experiment: TOX21_p53_BLA_p2_ratio: Tox21 HCT-116 p53 Agonism Beta-lactamase Assay, Ratio, Phase 2 (AID 2283592)
Summary of the method: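 First, HCT116 reporter cells settle for 5 h at 37C. Next, DMSO compound solutions are pinned in (217-fold dilution) and left 16 h. Finally, CCF4-AM substrate is loaded 2 h at room temperature and the 460/530 nm ratio read.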

[7] = TOX21_p53_BLA_p3_viability: Viability Assessment in the Tox21 HCT-116 p53 Agonism Beta-lactamase Assay, Phase 3 (AID 2283593);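 further: cells exposed to compound for 16 h before reading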
Summary of the method: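 Cellular ATP was quantified by CellTiter-Glo luminescence, read after 30 min at room temperature. Beforehand, HCT116 cells (4000/well) received compound 5 h post-seeding, 217-fold diluted from DMSO, then incubated 16 h at 37C.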

[8] = biological target: Cellular tumor antigen p53 (Homo sapiens) (UniProt P04637); experiment: TOX21_p53_BLA_p4_ratio: Tox21 HCT-116 p53 Agonism Beta-lactamase Assay, Ratio, Phase 4 (AID 2283601)
Summary of the method: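 Signal is the blue/green (460nm/530nm) ratio of cleaved versus uncleaved CCF4-AM substrate, read after 2 h substrate loading. Cells were HCT116 carrying the p53-responsive beta-lactamase reporter, dosed 16 h at 37C, 5% CO2; CellTiter-Glo measured in parallel.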

[9] = biological target: Cellular tumor antigen p53 (Homo sapiens) (UniProt P04637); experiment: TOX21_p53_BLA_p5_ratio: Tox21 HCT-116 p53 Agonism Beta-lactamase Assay, Ratio, Phase 5 (AID 2283599)
Summary of the method: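 Beta-lactamase reporter ratio (blue 460 nm over green 530 nm, 405 nm excitation) after 2 h CCF4-AM loading, in HCT-116 cells exposed 16 h at 37 C to compounds pinned at 217-fold dilution. Increases relative to DMSO baseline scored.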

[10] = ACEA_AR_agonist_AUC_viability: ACEA Biosciences xCELLigence Real-Time Cell Analysis on Androgen Receptor Agonism for Viability (AID 2283775);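 on AC50: viability read 80 hours after compound addition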
Summary of the method: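 Viability endpoint from xCELLigence impedance in 22Rv1 prostate cells at 80 h. Eight-point series, 100 uM maximum final.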

[11] = test system: Thyroperoxidase (TPO), gene 54314; experiment: CCTE_Simmons_AUR_rTPO: CCTE's Amplex UltraRed Assay for Thyroperoxidase (TPO) Inhibition, Simmons Lab (AID 2283662);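 further: potency for loss of signal meaning inhibition of peroxidase activity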
Summary of the method: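 Rat thyroid microsomes (5 ug protein) were incubated with test compound (8 concentrations, 5 nM–87.5 uM final, 0.5% DMSO), 25 uM Amplex UltraRed and 300 uM H2O2 in 200 mM phosphate buffer for 30 min at 37C in the dark; fluorescence read at 544/590 nm.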

[12] = biological target: Luciferin 4-monooxygenase (Photinus pyralis) (UniProt P08659); experiment: CCTE_Simmons_QuantiLum_inhib_2: CCTE's Firefly Luciferase Inhibition Assay, Simmons Lab (AID 2283767)
Summary of the method: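 Eight-point titrations of each chemical, 5 nM–87.5 uM final in 0.5% DMSO, were run in three biological replicates against recombinant luciferase for 30 min at 37C. Bioluminescence signal loss, read on reagent injection, gave the inhibition endpoint.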

[13] = test system: chicken Androgen Receptor (AR), gene 422165; experiment: ATG_chAR_XSP1: Attagene TRANS-FACTORIAL Multi-Species (XSP1) HepG2 Assay for chicken Androgen Receptor (AR) (AID 2283768)
Summary of the method: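 Reporter mRNA read by RT-PCR with fluorescent labelling and capillary electrophoresis 24 h after chemical dosing of transiently transfected HepG2 cells. Chicken AR-Gal4 chimera, partially stimulated with 3 nM 6-alpha-fluorotestosterone; activity fitted upward relative to DMSO.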

[14] = test system: frog Androgen Receptor (AR), gene 399456; experiment: ATG_frAR_XSP1: Attagene TRANS-FACTORIAL Multi-Species (XSP1) HepG2 Assay for frog Androgen Receptor (AR) (AID 2283770)
[15] = biological target: zebrafish Estrogen Receptor (ESR1), esr1 (gene 259252) (UniProt P57717); experiment: ATG_zfER1_XSP1: Attagene TRANS-FACTORIAL Multi-Species (XSP1) HepG2 Assay for zebrafish Estrogen Receptor (ESR1) (AID 2283772)
Summary of the method: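 HepG2 cells transiently transfected with a GAL4-UAS reporter and chimeric zebrafish ER-Gal4, dosed 24 h with 3 nM 6-alpha-fluorotestosterone present. Reporter mRNA measured by RT-PCR and capillary electrophoresis; gain of signal versus DMSO.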

[16] = test system: zebrafish Estrogen Receptor (ESR2B), gene 317733; experiment: ATG_zfER2b_XSP1: Attagene TRANS-FACTORIAL Multi-Species (XSP1) HepG2 Assay for zebrafish Estrogen Receptor (ESR2B) (AID 2283773)
Summary of the method: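 Medium contained 3 nM 6-alpha-fluorotestosterone. Reporter mRNA induction by exogenous zebrafish ER2b-Gal4 chimera was read 24 h post-dose in transiently transfected HepG2 cells, using RT-PCR, fluorescent labelling, HpaI digestion and capillary electrophoresis.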

[17] = test system: frog Estrogen Receptor (ESR2), gene 100174814; experiment: ATG_frER2_XSP1: Attagene TRANS-FACTORIAL Multi-Species (XSP1) HepG2 Assay for frog Estrogen Receptor (ESR2) (AID 2283774)
Summary of the method: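 Reporter mRNA from a multiplexed TRANS system, measured by RT-PCR with fluorescent labelling and capillary electrophoresis, 24 hours after chemical exposure. Human HepG2 liver cells carried exogenous frog ER-Gal4 chimera; medium included 3 nM 6-alpha-fluorotestosterone; increases versus DMSO analysed.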

Measured: AC50

Chain of Cellular tumor antigen p53 (Homo sapiens) (P04637 whole entry, looked up): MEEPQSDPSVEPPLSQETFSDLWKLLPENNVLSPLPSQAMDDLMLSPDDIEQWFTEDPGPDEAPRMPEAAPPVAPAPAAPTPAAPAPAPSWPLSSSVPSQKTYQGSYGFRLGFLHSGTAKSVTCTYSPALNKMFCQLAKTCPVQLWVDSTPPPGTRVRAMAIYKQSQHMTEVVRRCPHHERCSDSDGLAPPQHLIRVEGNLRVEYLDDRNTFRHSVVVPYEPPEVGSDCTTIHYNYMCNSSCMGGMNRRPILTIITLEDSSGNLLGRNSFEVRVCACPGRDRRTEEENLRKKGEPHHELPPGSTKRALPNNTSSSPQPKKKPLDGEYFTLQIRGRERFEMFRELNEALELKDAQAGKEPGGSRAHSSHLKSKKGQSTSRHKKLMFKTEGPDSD
Chain of Luciferin 4-monooxygenase (Photinus pyralis) (P08659 whole entry, looked up): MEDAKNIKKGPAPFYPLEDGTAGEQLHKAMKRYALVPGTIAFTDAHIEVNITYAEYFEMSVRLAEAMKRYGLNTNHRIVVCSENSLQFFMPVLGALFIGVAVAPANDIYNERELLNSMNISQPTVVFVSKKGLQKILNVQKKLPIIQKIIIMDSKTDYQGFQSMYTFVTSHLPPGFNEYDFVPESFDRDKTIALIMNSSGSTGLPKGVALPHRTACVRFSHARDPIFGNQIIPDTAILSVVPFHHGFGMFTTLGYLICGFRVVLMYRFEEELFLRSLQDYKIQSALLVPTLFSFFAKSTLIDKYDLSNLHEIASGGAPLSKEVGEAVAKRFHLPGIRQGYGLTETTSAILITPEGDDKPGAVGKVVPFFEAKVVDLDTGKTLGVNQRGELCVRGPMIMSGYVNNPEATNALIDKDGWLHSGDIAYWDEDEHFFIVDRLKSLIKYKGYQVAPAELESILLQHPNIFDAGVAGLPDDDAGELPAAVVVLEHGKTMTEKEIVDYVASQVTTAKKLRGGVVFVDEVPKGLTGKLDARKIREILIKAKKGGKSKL
Chain of zebrafish Estrogen Receptor (ESR1), esr1 (gene 259252) (P57717 whole entry, looked up, the tested form may be a part): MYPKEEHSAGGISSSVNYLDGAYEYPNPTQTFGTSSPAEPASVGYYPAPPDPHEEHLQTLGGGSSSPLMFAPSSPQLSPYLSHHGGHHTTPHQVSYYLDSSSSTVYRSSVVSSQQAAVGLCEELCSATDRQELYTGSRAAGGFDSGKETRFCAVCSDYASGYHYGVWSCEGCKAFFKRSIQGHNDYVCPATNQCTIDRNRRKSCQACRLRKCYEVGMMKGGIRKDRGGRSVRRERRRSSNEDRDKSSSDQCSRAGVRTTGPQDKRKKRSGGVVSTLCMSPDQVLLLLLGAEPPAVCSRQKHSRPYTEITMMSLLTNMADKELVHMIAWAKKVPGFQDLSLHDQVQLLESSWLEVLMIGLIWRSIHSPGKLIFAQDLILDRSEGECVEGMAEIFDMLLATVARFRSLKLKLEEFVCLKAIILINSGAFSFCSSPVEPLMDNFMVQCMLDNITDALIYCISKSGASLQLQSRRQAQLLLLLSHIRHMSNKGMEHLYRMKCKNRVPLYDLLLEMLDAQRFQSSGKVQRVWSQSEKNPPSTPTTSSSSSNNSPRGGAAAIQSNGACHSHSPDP

CCCCCCCCC(=O)OCC
inactive: [1] | [2] | [3] | [4] | [5]

CC(C)c1ccc(C#N)cc1
inactive: [1] | [6] | [7] | [5] | [8]

Cc1ccccc1C
inactive: [1] | [6] | [7] | [5] | [8]

CC=C1CC2C=CC1C2 (centres undefined)
inactive: [1] | [6] | [7] | [3] | [4] | [9] | [5] | [8] | [10]

C1=Cc2ccccc2C1
inactive: [1] | [6] | [7] | [4] | [5] | [12] | [10]
active: [11] 43600 nM

Cc1cc(C)c(C)c(O)c1
inactive: [1] | [6] | [7] | [4] | [9] | [8]

COCCOCCOCCOCCOC
inactive: [1] | [2] | [4] | [5] | [8]

CC(C)CCCC(C)CC=O (centres undefined)
inactive: [1] | [2] | [4] | [9] | [5]

C=C(C)[C@H]1CC=C(C)CC1
inactive: [1] | [2] | [9] | [8]

CCCCCCC1(C)CCC(=O)O1 (centres undefined)
active: [10] 1100 nM
inactive: [1] | [6] | [7] | [3] | [4]

CC(C)=CCC[C@H](C)CCO
inactive: [1] | [6] | [7] | [3] | [4] | [5] | [10]

O=C(c1ccc(O)cc1)c1ccc(O)cc1O
inactive: [1] | [6] | [3]
active: [3] 68500 nM | [13] 1560 nM | [14] 2780 nM | [15] 1760 nM | [16] 1230 nM | [17] 729 nM

CCCCCCCCO[C@@H]1O[C@H](CO)[C@@H](O)[C@H](O)[C@H]1O
inactive: [1] | [6] | [7] | [3] | [10]

COC(=O)c1c(C)cc(O)c(C)c1O
active: [11] 11600 nM
inactive: [1] | [2] | [4] | [9] | [5] | [12]

CC(=O)[C@H]1[C@H](C#N)C[C@H]2[C@@H]3CC=C4C[C@@H](O)CC[C@]4(C)[C@H]3CC[C@@]21C
inactive: [1] | [2] | [4] | [9] | [5] | [8]

O=C(C(Cl)Cl)N1CCOC12CCCCC2
active: [10] 9810 nM
inactive: [1] | [2] | [3] | [4]

CC1(C)S[C@@H]2[C@H](NC(=O)COc3ccccc3)C(=O)N2[C@H]1C(=O)O
inactive: [1] | [6] | [3] | [4] | [9] | [8]

CCCCCCCCCCCCCCCCCC#N
inactive: [1] | [6] | [3] | [4] | [9] | [5]

C=C[Si](OC(C)=O)(OC(C)=O)OC(C)=O
inactive: [1] | [6] | [7] | [3] | [9] | [5] | [8]

ON(Cc1ccccc1)Cc1ccccc1
inactive: [1] | [6] | [7] | [3] | [5]

c1ccc(CNCc2ccccc2)cc1
inactive: [1] | [6] | [3] | [4]

CCCCCc1ccc(Cl)cc1
inactive: [1] | [2] | [3] | [8]

NC(=O)NNC(N)=O
inactive: [1] | [6] | [3] | [4] | [9] | [5]

O=C1C=CC(=O)O1
inactive: [1] | [2] | [9] | [5] | [8]

NNC(=O)c1cccc(C(=O)NN)c1
inactive: [1] | [6] | [3] | [4] | [9] | [8]

Cc1cccc(N)n1
inactive: [1] | [2] | [4] | [9] | [5] | [8]

C=CCOCC(O)CCl (centres undefined)
inactive: [1] | [6] | [7] | [9] | [5]

CCC(Cc1ccccc1)(C(=O)c1ccc(N2CCOCC2)cc1)N(C)C (centres undefined)
inactive: [1] | [2] | [3] | [4] | [5] | [8]

C(=CC=Nc1ccccc1)C=CNc1ccccc1
inactive: [1] | [7] | [3] | [4] | [9] | [5]
